This passage reports Potency and viability change, negative = cytotoxic results from PubChem BioAssay (Tox21).

Inconclusive results are not listed. Entries that show only a call come without a potency. Activity calls are given as the source filed them. The call rests on the fitted dose curve; in most records, active means well fitted cell-killing curve with a large enough effect in the repeat runs; inconclusive means weak or mixed curves, or effect the other way; inactive means flat fitted curve, though single readings scatter.

A short description of the assay: qHTS assay to identify small molecule antagonists of the androgen receptor (AR) signaling pathway using the MDA cell line in the presence of 0.5 nM R1881 - cell viability counter screen (AID 1259242). Further: nearly all actives have a fitted effect of over 45% in size. Particulars: MDA-kb2 viability, CellTiter-Fluor protease fluorescence, 16 h; series mostly up to 92.4 µM. The source says: U.S. Tox21 Program National Center for Advancing Translational Sciences [NCATS] NIH Chemical Genomics Center [NCGC] U.S. Environmental Protection Agency [EPA] National Institutes of Environmental Health Sciences [NIEHS] National Toxicology Program [NTP] U.S. Food and Drug Administration [FDA] Tox21 Assay Overview: Androgen receptor (AR) is an important member of the nuclear receptor family. Its signaling plays a critical role in AR-dependent prostate cancer and other androgen related diseases. Considerable attention has been given in the past decades to develop methods to study and screen for the environmental chemicals that have the potential to interfere with metabolic homeostasis, reproduction, developmental and behavioral functions. Therefore AR binding assay for screening androgen antagonists can be used to identify potential endocrine disruptors. MDA-kb2 cells (from ATCC, deposited by Wilson et al.) were used to screen for AR inhibitors against Tox21 compound libraries. These cells are human breast carcinoma cells that were stably transfected with a luciferase reporter gene under control of the MMTV promoter that contains response elements for both androgen receptor (AR) and glucocorticoid receptor (GR). The current screening for identification of AR inhibitors against Tox21 libraries used lower concentration of (0.5 nM) R1881 as a stimulator. The cytotoxicity of the Tox21 compound libraries against MDA-kb2 cell line was tested by measuring live-cell protease activity using CellTiter-Fluor assay in the same wells.
Tox21 Assay Protocol Summary: MDA-kb2 cells (cells cultured without CO2) were dispensed at 3,000 cells/well in 4 uL of culture medium into white wall/solid-bottom 1536-well plates (Corning Life Sciences, Corning, NY) using a Multidrop Combi (ThermoFisher Scientific, Waltham, MA) dispenser. After the assay plates were incubated at a 37C and 0% CO2 for 5 hr, 23 nL of compounds dissolved in DMSO, positive controls or DMSO only was transferred to the assay plate by a Pintool station (Kalypsys, San Diego, CA). The transfer of compounds was followed by the addition of 1 uL of 0.5 nM (final concentration) agonist (R1881)/culture medium using a Flying Reagent Dispenser (FRD, Aurora Discovery, San Diego, CA). The plates were incubated at 37C and 0% CO2 for 16 hr. For cytotoxicity assay, 1 uL of CellTiter-Fluor reagent (Promega Corporation, Madison, WI) was added to each well using the FRD and after 30 min incubation at 37C and 0% CO2, The fluorescence intensity was measured using ViewLux plate reader (PerkinElmer, Shelton, CT).
A general note: In qHTS, concentration-response curves come from the screen itself.
In the case of `C[C@H](NC(CCc1ccccc1)C(=O)O)C(=O)N1CCC[C@H]1C(=O)O` (stereo not given in full), the Potency entry is “inactive”.
Take `C=C(C)C(=O)OCCCCCCCC(C)C`: the Potency result was “inactive”.
Regarding `CCOC(=O)Nc1ccc(NCc2ccc(F)cc2)nc1N`, the Potency result is “inactive”.
`CC(C)(O)C(=O)c1ccccc1`: the Potency result is “inactive”.
Consider `C[C@@H]1CCN(C(=O)[C@H](CCCN=C(N)N)NS(=O)(=O)c2cccc3c2NC[C@H](C)C3)[C@@H](C(=O)O)C1`, for which the Potency entry is “inactive”.
The same measure, in the same setting: the result for `N=C(N)c1ccccc1` reads “inactive”.
`CCCCCCCCCCCCCCCCC`: the Potency result is “inactive”.
As to `CCOC(=O)CC(C)=O`, the Potency entry is “inactive”.
Regarding `O=C[C@H](O)[C@@H](O)[C@H](O)[C@H](O)CO`, the Potency result was “inactive”.
Regarding `Cn1c(N)c(N=O)c(=O)n(C)c1=O`, the Potency result is “inactive”.
Take `O=[N+]([O-])c1ccc(F)cc1F`: the Potency entry is “inactive”.
`Nc1ccc(S(=O)(=O)Nc2ccnn2-c2ccccc2)cc1`: the viability change, negative = cytotoxic was 0.287% [at 19 µM] (inactive).
For `CCCCOCCOCCOCc1cc2c(cc1CCC)OCO2`, the Potency entry is “inactive”.
Consider `CS(=O)(=O)O`, for which the Potency entry is “inactive”.
As to `CCSC(=O)N(CC(C)C)CC(C)C`, the Potency entry is “inactive”.
With `NS(=O)(=O)c1cc2c(cc1Cl)NC(C1CC3C=CC1C3)NS2(=O)=O` (stereo not given), the Potency entry was “inactive”.
Consider `CN(C)CCCSc1ccccc1NC(=O)/C=C/c1ccccc1`, for which the Potency entry is “inactive”.
In the case of `CCC(=O)OC(C)c1ccccc1` (stereo not given), the Potency result was “inactive”.
For the compound `O=c1[nH]c(=O)n([C@H]2C[C@H](O)[C@@H](CO)O2)cc1I`, the Potency result is “inactive”.
For `CCOC(=O)c1c(C)n(C)c2ccc(O)cc12`, the Potency result was “inactive”.
Turning to `CCCN1CCCC[C@H]1C(=O)Nc1c(C)cccc1C`, the Potency entry was “inactive”.
As to `COc1cc(C(=O)N2CCCCCCC2)cc(OC)c1OC`, the Potency result was “inactive”.
Turning to `CC[N+](C)(C)c1cccc(O)c1`, the Potency result was “inactive”.
As to `Cc1cc2c(cc1S(N)(=O)=O)S(=O)(=O)CCC2`, the Potency entry was “inactive”.
`CCN(CC)CCNC(=O)c1cc(S(C)(=O)=O)ccc1OC`: the Potency result is “inactive”.
Regarding `COc1ccc2c(c1)CCCC2=O`, the Potency entry was “inactive”.
On the same count and under the same terms, the entry for `CCCCCCCCCCCCN(CCCCCCCCCCCC)CCCCCCCCCCCC` is “inactive”; for `CCCN(CCC)CCc1cccc2c1CC(=O)N2` it is “inactive”.
As to `N[C@H](C(=O)O)c1ccc(O)cc1`, the viability change, negative = cytotoxic was 0.442% [at 19 µM] (inactive).
For `c1ccc([C@H]2CN3CCSC3=N2)cc1`, the Potency result is “inactive”.
Regarding `CC(C)(C)c1ccc(O)c(O)c1`, the Potency entry was “inactive”.
Same read-out and setting: the result for `c1cnc(N2CCN(Cc3ccc4c(c3)OCO4)CC2)nc1` reads “inactive”; that for `C=C1CC[C@H]2C[C@@H]1C2(C)C`, “inactive”.
Turning to `C/C=C(\C)C#N`, the Potency entry was “inactive”.
Consider `CC(C)(O)C#CC(C)(C)O`, for which the Potency result was “inactive”.
As to `C=C(C)CS(=O)(=O)O`, the Potency result was “inactive”.
Consider `Nc1cc(=O)[nH]c(N)n1`, for which the Potency result is “inactive”.
Consider `Nc1c2c(nc3ccccc13)CCCC2O` (stereo not given), for which the Potency entry was “inactive”.
Still for that read-out and setting: the result for `CC(C)NCC(O)c1ccc(NS(C)(=O)=O)cc1` (stereo not given) reads “inactive”; that for `Cc1ccc(C#N)cc1`, “inactive”.
